From PubChem BioAssay
G9a block: blocks human histone lysine methyltransferase G9a | Q96KQ7 | G9a H3K9 monomethylation, AlphaScreen, 2 h | Potency, µM (series often up to 102 µM), for inactives: at the highest dose activity, negative = inhibition, most hits filed as inhibitors | 350,000 tested, 8.8% active | AID 504332; further: potency means the concentration at half of the fitted maximal effect; on the % scale 0 is the no-effect control and ±100 the full control effect; nearly all actives have a fitted effect of over 75% in size
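Readings reflect AlphaScreen signal from monomethyl-H3K9 antibody detection. HMT at 20 nM; substrate b-H3K9 500 nM; cofactor SAM 20 uM; 2 h RT reaction; compounds tested as titrations in qHTS with 15 min preincubation.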
JMJD2A Tudor: JMJD2A Tudor domain (human) inhibition | Potency, µM (highest dose often 114 µM), for inactives: top-dose activity change, negative = inhibition, usual class: inhibitors | 390,000 tested, 4.4% active | AlphaScreen JMJD2A-Tudor / H3K4me3 peptide binding; further: potency means the concentration at half of the fitted maximal effect; on the % scale 0 is the no-effect control and ±100 the full control effect; nearly all actives have a fitted effect of over 50% in size
HP1b chromo inh: blocks HP1-beta chromodomain binding to methylated histone tails. AlphaScreen HP1-beta / biotin-H3K9me3 peptide binding. Potency, µM (titrated, usually from 114 µM), inactives show at the top dose activity change, negative = inhibition, usual class: inhibitors. 390,000 tested, 0.56% active. AID 540317; further: potency means the concentration at half of the fitted maximal effect; nearly all actives have a fitted effect of over 70% in size
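AlphaScreen: HP1-beta (50 nM) preformed 30 min with biotin-H3(1-18)K9me3 peptide (50 nM) in PBS pH 7.4, 0.01% Tween-20. Compound added for 30 min at RT, then streptavidin donor/nickel chelate acceptor beads (10 ug/mL) for 30 min.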
PI5P4K alpha inh: PI5P4K alpha (human) kinase inhibition; PI5P4Kalpha enzyme, ADP-Glo luminescence, 60 min; active compounds read low; max response, %; AID 652105; P48426; 330,000 tested, 1.2% active; active means max response of -50% or lower; inconclusive means between -30% and -50%; inactive means -30% or higher; further: value at the top dose of about 77 µM; on the % scale 0 is the no-effect control and ±100 the full control effect
Target sequence (P48426 whole entry, looked up): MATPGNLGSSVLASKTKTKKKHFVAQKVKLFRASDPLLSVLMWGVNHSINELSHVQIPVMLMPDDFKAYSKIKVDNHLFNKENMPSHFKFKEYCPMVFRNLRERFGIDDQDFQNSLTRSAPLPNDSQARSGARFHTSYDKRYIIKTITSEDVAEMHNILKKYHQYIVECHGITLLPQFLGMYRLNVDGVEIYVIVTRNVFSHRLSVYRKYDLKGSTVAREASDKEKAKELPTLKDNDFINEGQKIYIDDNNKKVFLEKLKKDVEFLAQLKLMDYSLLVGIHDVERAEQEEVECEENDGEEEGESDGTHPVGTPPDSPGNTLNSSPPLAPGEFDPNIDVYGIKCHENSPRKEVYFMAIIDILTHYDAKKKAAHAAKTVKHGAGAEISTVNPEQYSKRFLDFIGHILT
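Compounds were pin-transferred onto PI5P4Kalpha and substrate in HEPES pH 7.4 buffer with EGTA, CHAPS and 5% DMSO. ATP (5 microM final) started the reaction, which ran 60 minutes at room temperature before ADP-Glo detection.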
PLK1 PBD block: PLK1 (human) polo-box domain binding inhibition; P53350; Plk1 PBD binding of FITC phosphopeptide, fluorescence polarization; Potency, µM, inactives show max response, negative = inhibition, hits mostly inhibitors; 360,000 tested, 2.8% active; further: potency means the concentration at half of the fitted maximal effect; series mostly up to about 57 µM; on the % scale 0 is the no-effect control and ±100 the full control effect; nearly all actives have a fitted effect of over 65% in size
BAZ2B block: BAZ2B (human) inhibition; Q9UIF8; AlphaScreen BAZ2B-H3K14Ac peptide displacement; Potency, µM (titrated, usually from 114 µM), inactives show at the highest dose activity change, negative = inhibition, actives largely listed as inhibitors; 360,000 tested, 4.4% active; further: potency means the concentration at half of the fitted maximal effect; on the % scale 0 is the no-effect control and ±100 the full control effect; nearly all actives have a fitted effect of over 60% in size
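BAZ2B 50 nM plus b-H3(5-23)K14Ac 50 nM, PBS pH 7.4/0.01% Tween-20, 30 min RT; compound added (max 110 uM), 30 min RT; streptavidin donor/Ni-chelate acceptor beads 10 ug/mL final, 20 min dark; AlphaScreen read.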
Numbers without * were called inactive; [ ] = remark or other dose. Hits are enriched below; roughly 12% of the tested compounds scored in any of these assays. Unless noted, the call rests on the fitted dose curve; in most records, active means well fitted curve in the direction sought with a large enough effect; inconclusive means small, poorly fitted or top-dose-only effect, or another doubt; inactive means no such curve, though single readings can be large; an effect the other way counts as inactive or inconclusive.

CC1=Nc2cc(C(=O)NC(C)C)ccc2Sc2ccc(C)cc21 was read as G9a block -52%[59 µM], JMJD2A Tudor -34%, HP1b chromo inh 21% and BAZ2B block -38%.
Screening COc1ccccc1CNC(=O)CCC1N=C2c3ccccc3N=C(SCC(=O)Nc3ccc(F)cc3)N2C1=O (stereo not drawn) returned G9a block 13%[59 µM], JMJD2A Tudor -6%, HP1b chromo inh 9% and BAZ2B block -6%.
For Cc1ccc(CNC(=O)c2nc(SCc3ccc(F)cc3)ncc2Cl)cc1 the results were G9a block 9%[59 µM], JMJD2A Tudor -14%, HP1b chromo inh 3% and BAZ2B block 1%.
Screening O=C1Cc2cc(S(=O)(=O)N3CCN(c4ccc(Br)cc4)CC3)ccc2N1 returned JMJD2A Tudor 141µM*.
`Cc1cc([N+](=O)[O-])ccc1NC(=O)CSc1nccn1C` gave G9a block 28%[59 µM], JMJD2A Tudor -9%, HP1b chromo inh 55% and BAZ2B block 4%.
`Cc1ccccc1OCC(=O)NCC(=O)OCC(=O)c1ccc(Br)cc1` gave JMJD2A Tudor -12%[57.1 µM] and HP1b chromo inh 13%[57 µM].
Screening OCCN1CCN(CC(O)COc2ccc3ccccc3c2)CC1 (stereo not drawn) returned G9a block inconclusive, JMJD2A Tudor -33%, HP1b chromo inh 25%, PI5P4K alpha inh 6, PLK1 PBD block -17% and BAZ2B block 3%.
`Cc1nc(SCC(=O)NC(=O)NCc2ccco2)nc(C)c1C` gave G9a block 50µM*, JMJD2A Tudor -28%, HP1b chromo inh 12%, PI5P4K alpha inh -22, PLK1 PBD block -6% and BAZ2B block inconclusive.
`Cc1ccc(CNC(=O)CCCn2nc(C)n3ccnc3c2=O)cc1` gave G9a block 2%[12.7 µM], JMJD2A Tudor -22%, HP1b chromo inh 24%, PI5P4K alpha inh 2, PLK1 PBD block -5% and BAZ2B block -5%.
For CCCc1c(-c2ccc(O)cc2)nn(-c2ccc(O)cc2)c1-c1ccc(O)cc1 the results were G9a block 35%[59 µM], JMJD2A Tudor -29%, HP1b chromo inh 22%, PI5P4K alpha inh -53*, PLK1 PBD block -10% and BAZ2B block inconclusive.
`CCCn1c(SCC(=O)NC2CCCCC2)nnc1-c1ccncc1` gave G9a block 7%[59 µM], JMJD2A Tudor -19%[11.4 µM], HP1b chromo inh -5%, PI5P4K alpha inh 1, PLK1 PBD block 24µM* and BAZ2B block 6%.
For CC(=O)Nc1ccc(C2=NNC(=NCC3CCCO3)SC2)cc1 (stereo not drawn) the results were G9a block 14µM*, JMJD2A Tudor -26%, HP1b chromo inh 8%, PI5P4K alpha inh -2, PLK1 PBD block -29% and BAZ2B block 1%.
`O=[N+]([O-])c1cc2c(cc1CN1CCN(c3ccccc3F)CC1)OCO2` gave G9a block -19%[59 µM], JMJD2A Tudor -31%, HP1b chromo inh 9%, PI5P4K alpha inh 6, PLK1 PBD block -3% and BAZ2B block 56µM*.
`NS(=O)(=O)c1ccc(NS(=O)(=O)c2ccc(C3CNC(=O)C3)cc2)cc1` (stereo not drawn) gave G9a block -35%, JMJD2A Tudor 50µM*, HP1b chromo inh 8%, PI5P4K alpha inh 7, PLK1 PBD block 30µM* and BAZ2B block -2%.
